Results on 40 compounds are retold here after PubChem BioAssay (NCATS).

Unmarked numbers belong to inactive results.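 The calls were made as follows: active = compounds whose dose series gives a full or clear partial fitted curve of increased nuclear translocation; inconclusive = weak partial curve or effect only at the top dose; inactive = no dose-dependent translocation response.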
Potency is read from the fitted curve at half-maximal effect.

The target of the experiment is Glucocorticoid receptor (Homo sapiens) (UniProt P04150). The experiment is described as follows: GR-GFP Redistribution (AID 450). The following applies: U2OS GR-GFP nuclear translocation, laser cytometry, 2 h; series mostly up to 20.6 µM.
Chain of Glucocorticoid receptor (Homo sapiens) (P04150 whole entry, looked up): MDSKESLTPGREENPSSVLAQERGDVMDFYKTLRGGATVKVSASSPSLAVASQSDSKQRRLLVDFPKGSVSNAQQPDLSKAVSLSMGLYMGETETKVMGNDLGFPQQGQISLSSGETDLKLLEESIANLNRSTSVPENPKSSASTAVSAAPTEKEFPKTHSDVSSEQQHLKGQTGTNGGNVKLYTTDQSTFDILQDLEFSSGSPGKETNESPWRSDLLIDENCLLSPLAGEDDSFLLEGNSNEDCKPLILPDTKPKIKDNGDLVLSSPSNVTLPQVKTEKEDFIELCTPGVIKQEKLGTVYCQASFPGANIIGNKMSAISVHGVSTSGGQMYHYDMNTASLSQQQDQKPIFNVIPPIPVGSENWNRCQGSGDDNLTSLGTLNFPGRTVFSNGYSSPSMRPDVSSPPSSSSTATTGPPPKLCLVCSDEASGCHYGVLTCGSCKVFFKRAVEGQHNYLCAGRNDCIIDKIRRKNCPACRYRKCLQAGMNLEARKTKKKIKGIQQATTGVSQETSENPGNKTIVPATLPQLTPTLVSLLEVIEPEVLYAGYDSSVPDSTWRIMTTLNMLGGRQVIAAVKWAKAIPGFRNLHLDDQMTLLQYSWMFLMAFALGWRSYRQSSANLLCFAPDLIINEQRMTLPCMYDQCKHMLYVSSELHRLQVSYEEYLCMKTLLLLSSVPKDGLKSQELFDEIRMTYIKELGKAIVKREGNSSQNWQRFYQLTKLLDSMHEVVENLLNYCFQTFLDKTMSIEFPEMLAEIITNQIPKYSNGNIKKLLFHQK
As for `c1cncc(-c2nnc3sc(-c4ccco4)nn23)c1`, the Potency is greater than 20.6 µM.

With `Cc1cccc(N2C(=O)CC(N3CCN(Cc4ccc(Cl)cc4)CC3)C2=O)c1` (stereo not given), the Potency is greater than 20.6 µM.

In the case of `N#Cc1nc(COc2ccccc2F)oc1NCCCn1ccnc1`, the Potency is greater than 20.6 µM.

With `Cc1cccc(N(CC(O)CN(C)C)S(=O)(=O)c2ccccc2)c1` (stereo not given), the Potency was greater than 20.6 µM.

In the case of `Cn1c(OCc2cccnc2)nc2c1c(=O)n(Cc1ccc(Cl)cc1)c(=O)n2C`, the Potency is greater than 20.6 µM.

Consider `CSc1nc2sc3c(c2c(=O)[nH]1)CCC(C)C3` (stereo not given), for which the Potency is greater than 20.6 µM.

Regarding `COc1ccccc1N1CCN(C2CCN(C(=O)c3cccs3)CC2)CC1`, the Potency was greater than 20.6 µM.

Consider `C=CCc1cccc(/C=N/n2cnnc2)c1O`, for which the Potency is greater than 20.6 µM.

Turning to `O=S(=O)(c1ccc2ccccc2c1)N(CC(O)CN1CCOCC1)c1ccccc1` (stereo not given), the Potency was greater than 20.6 µM.

Turning to `CC(C)c1[nH]c(=O)c(C#N)c2c1CSC(C)(C)C2`, the Potency is greater than 20.6 µM.

Consider `COc1cc(S(=O)(=O)N2CCN(c3ccc(F)cc3)CC2)ccc1Cl`, for which the Potency was greater than 20.6 µM.

Take `O=C(O)CC1SC(=Nc2cccc(C(F)(F)F)c2)NC1=O` (stereo not given): the Potency was greater than 20.6 µM.

Regarding `CCC(=O)NC1(C(F)(F)F)C(=O)Nc2c1c(=O)[nH]c(=O)n2Cc1ccco1` (stereo not given), the Potency was greater than 20.6 µM.

In the case of `O=c1c(F)cn(C2CCCO2)c(=O)n1Cc1ccccc1Cl` (stereo not given), the Potency is greater than 20.6 µM.

`CS(=O)(=O)c1ccc2nc(NC(NC(=O)c3ccco3)(C(F)(F)F)C(F)(F)F)sc2c1`: the Potency is greater than 20.6 µM.

For the compound `CCn1c(SC(C)C(=O)O)nc2sc3c(c2c1=O)CCC3` (stereo not given), the Potency is greater than 20.6 µM.

In the case of `Cc1nc2c(c(=O)n1CC1CCCO1)c1nc3ccccc3nc1n2CC(C)C` (stereo not given), the Potency is greater than 20.6 µM.

With `O=c1cc(O)nc2n1CCCS2`, the Potency is greater than 20.6 µM.

In the case of `COc1cc(C)nc(N(C)S(=O)(=O)c2ccccc2Cl)n1`, the Potency is greater than 20.6 µM.

For the compound `COc1cc(C2C3C(=O)N(c4ccccc4)C(=O)C3ON2c2ccccc2)ccc1O` (stereo not given), the Potency is greater than 20.6 µM.

For `COc1ccc(C2C(C#N)=C(N)SC(N)=C2C#N)cc1OC`, the Potency was greater than 20.6 µM.

Take `Clc1ccc2[nH]c3c(NCCCN4CCOCC4)ncnc3c2c1`: the Potency was greater than 20.6 µM.

With `CCOc1cccc(-c2nn3c(-c4ccco4)nnc3s2)c1`, the Potency was greater than 20.6 µM.

`CCCCOC(=O)c1[nH]c(C)c(C(=O)OC)c1C`: the Potency is greater than 20.6 µM.

`CC1(C)Cc2c(c(N3CCOCC3)nc3snc(N)c23)CO1`: the Potency was greater than 20.6 µM.

On to `CCOc1ccccc1N1CCN(c2nc3ccccc3nc2C(C#N)C(=O)OC)CC1` (stereo not given), for which the Potency is greater than 20.6 µM.

For the compound `CC(=O)Nc1ccc(NCC(O)COc2ccccc2)cc1` (stereo not given), the Potency was greater than 20.6 µM.

In the case of `O=C1NC(c2cccs2)Nc2ccccc21` (stereo not given), the Potency is greater than 20.6 µM.

`CCOC(=O)CNC(=O)CNC(=O)c1ccc(OC)cc1`: the Potency was greater than 20.6 µM.

Take `O=C(NCc1ccccc1)C1C(=O)N(Cc2ccccc2)C(=O)C1C1(O)CCCC1` (stereo not given): the Potency was greater than 20.6 µM.

With `CC(C)Cc1[nH]c(=O)c(C#N)c2c1CCCC2`, the Potency is greater than 20.6 µM.

As to `Nc1nnc(CC2=CCCCC2)s1`, the Potency was greater than 20.6 µM.

As to `CCN=C1SC(C(=O)Nc2ccc(Cl)c(Cl)c2)CC(=O)N1CC` (stereo not given), the Potency was greater than 20.6 µM.

Take `CCC1CC2(C)NC(=O)c3c(sc4c3CC(C)(C)OC4)N2C1=O` (stereo not given): the Potency is greater than 20.6 µM.

Take `COC(=O)CCc1c(C)[nH]c(=S)[nH]c1=O`: the Potency was greater than 20.6 µM.

In the case of `CC(C)(C)C1=Nn2c(nnc2C2CCCCC2)SC1`, the Potency was greater than 20.6 µM.

For `c1coc(-c2nc3nc4ccccc4nc3n2-c2ccc3c(c2)OCCO3)c1`, the Potency was greater than 20.6 µM.

On to `C/C(=N\O)c1c(C)c2ccccc2n1C`, for which the Potency was greater than 20.6 µM.

In the case of `Cc1cc(N2C(=O)C(=O)/C(=C(/O)c3ccc(F)cc3)C2c2cccc(Br)c2)no1` (stereo not given), the Potency is greater than 20.6 µM.

On to `CCCCOC(=O)CCc1nc2ccccc2[nH]1`, for which the Potency was greater than 20.6 µM.
